High-throughput results deposited in PubChem by Bradner/Qi Labs at DFCI.
The sample as a whole holds a higher share of hits than the screen did.
CBX7 AlphaScr = inhibitors of human CBX7 binding to H3K27me3 peptide | O95931 | AlphaScreen His6-CBX7 / biotin-H3K27me3 peptide binding; stronger effect = lower value | normalised signal (fraction of DMSO) (concentration not given with the values) | 66,000 tested, 1.1% active | AID 1224903; in the data active means normalised signal below about 0.5
Target sequence (O95931 whole entry, looked up): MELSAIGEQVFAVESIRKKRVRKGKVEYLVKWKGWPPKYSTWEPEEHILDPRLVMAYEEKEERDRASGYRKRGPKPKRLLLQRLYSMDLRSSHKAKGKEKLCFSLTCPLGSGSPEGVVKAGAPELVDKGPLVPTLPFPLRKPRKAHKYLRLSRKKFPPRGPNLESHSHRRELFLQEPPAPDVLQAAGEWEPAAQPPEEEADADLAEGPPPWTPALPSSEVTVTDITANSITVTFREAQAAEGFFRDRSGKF
* = called active by the depositor; ! = not confirmed by another sample.

Screening O=C(CCCN1C(=O)c2ccccc2C1=O)Nc1c2c(nc3c1CCC3)CCC2 returned CBX7 AlphaScr 1.1.
`CCOc1ccc(NC(=O)C2=CCN(S(=O)(=O)c3ccccc3)CC2)cc1` gave CBX7 AlphaScr 0.94.
Cc1cc(OCc2nc(-c3nonc3N)no2)cc(C)c1Cl was read as CBX7 AlphaScr 1.
`CCC(C(=O)NC1CCCC1)n1c(SCc2cccc(F)c2)nc2ccncc21` (centres undefined) gave CBX7 AlphaScr 0.97.
Screening CN(CC(=O)Nc1c2c(nc3c1CCC3)CCCC2)Cc1ccccc1 returned CBX7 AlphaScr 0.24*.
`Cc1cccc(OCc2nc(C#N)c(NCc3ccc4c(c3)OCO4)o2)c1` gave CBX7 AlphaScr 0.43*.
For CN(C)CC(=O)Nc1c2c(nc3c1CCC3)CCCC2 the results were CBX7 AlphaScr 0.23*.
`CCOc1ccc2nc(N3CCCC(C(=O)N4CCN(c5ncccn5)CC4)C3)sc2c1` (centres undefined) gave CBX7 AlphaScr 0.94.
`COC(=O)c1c[nH]n2c(NC3CCC(C)CC3)c(-c3cccc(F)c3)nc12` (centres undefined) gave CBX7 AlphaScr 0.33*.
Screening Cc1ccc2c(c1)c(=O)c(S(=O)(=O)c1ccccc1)cn2CC(=O)Nc1ccc2c(c1)OCO2 returned CBX7 AlphaScr 0.93.
Screening Cc1ccccc1Cc1c(C)nc2nc(SCC(=O)NCCC3=CCCCC3)nn2c1C returned CBX7 AlphaScr 1.2.
Screening COc1ccc(C2CC(c3ccccc3C)n3nnnc3N2)cc1 (centres undefined) returned CBX7 AlphaScr 1.1.
CCC(=O)N1CCc2cc(S(=O)(=O)NCCC(=O)Nc3ccc(C(C)C)cc3)ccc21 was read as CBX7 AlphaScr 0.91.
`COc1ccccc1N1CCN(Cc2cc(Cl)c3cccnc3c2O)CC1` gave CBX7 AlphaScr 0.00087*.
CCOC(=O)c1cnc2ccc(OCC)cc2c1N1CCCC1 was read as CBX7 AlphaScr 0.9.
COc1ccc(OC)c(CNC(=O)CCc2cn(C)c3ccccc23)c1 was read as CBX7 AlphaScr 0.95.
Screening Fc1ccc(C(c2ccc(F)cc2)N2CCN(CCCc3c[nH]c4ccccc34)CC2)cc1 returned CBX7 AlphaScr 0.49*.
O=C(CSc1nnc(CNC(=O)c2c(F)cccc2Cl)o1)Nc1ccccc1 was read as CBX7 AlphaScr 0.91.
`CCCCN(C)S(=O)(=O)c1ccc(C(=O)Nc2nnc(-c3ccc(OC)cc3OC)o2)cc1` gave CBX7 AlphaScr 0.97.
For O=C(Nc1ccccc1C(=O)O)c1ccc2c(c1)C(=O)N(c1nccs1)C2=O the results were CBX7 AlphaScr 1.1.
Screening COC(=O)c1cc2c(s1)CN(C1CCC(C)CC1)C2 (centres undefined) returned CBX7 AlphaScr 1.
`COC(=O)c1cc2ccsc2n1Cc1cccc(C)c1` gave CBX7 AlphaScr 1.2.
Screening O=C1CC(Cc2ccc(Cl)cc2)C(=O)N1c1nccs1 (centres undefined) returned CBX7 AlphaScr 1.
COc1ccc(CNc2ccc3c(c2)ncn3C)cc1OC was read as CBX7 AlphaScr 1.
Cc1ccc(Nc2nnc(C(C)(C)C)c(=O)[nH]2)cc1 was read as CBX7 AlphaScr 1.3.
`c1ccc(Cn2c(NCc3ccc4c(c3)OCO4)nc3ccccc32)cc1` gave CBX7 AlphaScr 0.94.
`CC1CCN(S(=O)(=O)c2ccc3[nH]c(=O)cc(C(=O)NCCN4CCCCC4C)c3c2)CC1` (centres undefined) gave CBX7 AlphaScr 0.99.
For Cc1ccc(C)c(-c2csc(Nc3ccc(C)c(Cl)c3)n2)c1 the results were CBX7 AlphaScr 0.37*!.
`COc1ccc(NC(=O)C(Cc2ccccc2)NS(=O)(=O)c2cccs2)cc1Cl` (centres undefined) gave CBX7 AlphaScr 1.1.
Screening Cc1ccccc1Nc1c(-c2cccnc2)nc2ccccn12 returned CBX7 AlphaScr 0.9.
`CS(=O)(=O)Nc1ccc(Cl)c2cccnc12` gave CBX7 AlphaScr 0.0026*.
Cc1cccc2c1-c1sc(C(=O)N3CC=C(c4ccccc4)CC3)cc1CO2 was read as CBX7 AlphaScr 1.3.
Screening Cc1ccc(C)c(NC(=O)CSc2nccn2-c2cccc(Cl)c2)c1 returned CBX7 AlphaScr 0.93.
`CCC(=O)Nc1nc(C)c(-c2csc(Nc3ccc(C(=O)O)cc3)n2)s1` gave CBX7 AlphaScr 0.088*!.
For COc1ccc(NC(=O)C2(NC(=O)c3ccc(-n4cnnn4)cc3)CCCCC2)cc1 the results were CBX7 AlphaScr 0.97.
O=c1cc(N2CCN(Cc3ccccc3)CC2)[nH]c(=O)n1-c1ccc(Cl)cc1 was read as CBX7 AlphaScr 1.1.
`CC1CCN(CCCNC(=O)c2ccc(NC3=NC4CS(=O)(=O)CC4S3)cc2)CC1` (centres undefined) gave CBX7 AlphaScr 1.
`CCc1cccc(NC(=O)C2CCN(S(=O)(=O)c3c(C)noc3/C=C/c3cccs3)CC2)c1` gave CBX7 AlphaScr 0.98.
COc1cccc(-c2nc(-c3ccccc3)c(-c3cc([N+](=O)[O-])ccc3C)[nH]2)c1OC was read as CBX7 AlphaScr 0.37*.
For CCc1ccc2oc(-c3cccc(NC(=O)c4ccc(F)cc4)c3)nc2c1 the results were CBX7 AlphaScr 1.
Screening C=CCc1ccccc1OCC(O)CN1CCN(c2ccccc2)CC1 (centres undefined) returned CBX7 AlphaScr 0.76.
Oc1ccc(Nc2nc(-c3ccccc3Cl)nc3ccccc23)cc1 was read as CBX7 AlphaScr 0.8.
`COc1ccc(-c2nc(-c3ccccc3)c(-c3ccc(Cl)cc3)[nH]2)cc1` gave CBX7 AlphaScr 0.74.
`CCOc1ccc(C(=O)Nc2cc(-c3nc4ccccc4o3)ccc2OC)cc1Cl` gave CBX7 AlphaScr 1.1.
`CCc1cc(-c2[nH]ncc2-c2ccc(F)cc2)c(O)cc1OC` gave CBX7 AlphaScr 0.91.
CCOc1cc(-c2nc(-c3ccccc3)c(-c3ccc(Br)cc3)[nH]2)ccc1O was read as CBX7 AlphaScr 0.62.
CCCc1noc(-c2cc(-c3ccncc3)nc3ccccc23)n1 was read as CBX7 AlphaScr 0.44*.
Cc1ccc(NC2c3ccccc3C(=O)N2c2ccc(Cl)cn2)cc1F (centres undefined) was read as CBX7 AlphaScr 1.2.
COc1ccc2c(c1)c(=O)c(S(=O)(=O)c1ccccc1)cn2CC(=O)Nc1ccc(C)cc1 was read as CBX7 AlphaScr 0.96.
Screening CCOC(=O)N1CCN(C(=O)C2CCCN(c3nc4ccc(OCC)cc4s3)C2)CC1 (centres undefined) returned CBX7 AlphaScr 0.95.
For COc1ccc(N2Cc3cccc(C(=O)NC4CCCC4)c3C2=O)cc1 the results were CBX7 AlphaScr 1.1.
Screening CCCn1c(CCNC(=O)c2ccc(F)cc2)nc2ccccc21 returned CBX7 AlphaScr 1.
For COc1ccc(-n2ncnc2-c2ccc(Cl)cc2Cl)cc1 the results were CBX7 AlphaScr 0.95.
Screening CC1CCCCN1S(=O)(=O)c1ccc(C(=O)Nc2nc(-c3ccncc3)cs2)cc1 (centres undefined) returned CBX7 AlphaScr 1.
Screening CCC(C)NC(=O)CN1CCN(Cc2cccc(Cl)c2)C1=O (centres undefined) returned CBX7 AlphaScr 0.88.
`O=C(c1ccc2c(c1)N(Cc1ccccc1)CCS2)N1CCCCCC1` gave CBX7 AlphaScr 0.46*.
Fc1cccc(Cl)c1Cc1noc(Cc2c(F)cccc2Cl)n1 was read as CBX7 AlphaScr 1.2.
For CC(=O)Nc1nc(C)c(-c2csc(Nc3ccc(O)cc3)n2)s1 the results were CBX7 AlphaScr 0.89.
